# Screening results deposited in PubChem BioAssay by National Center for Advancing Translational Sciences (NCATS).
# Rows were chosen to be rich in hits. Some 12% of all compounds tested hit in one or more screens of this group.
# L3MBTL1 block – inhibitors of human L3MBTL1; AlphaScreen L3MBTL1–H3K9me1 peptide binding; 0.66% of 230,000 active; Potency, µM (highest dose often 57.1 µM), for inactives: top-dose activity, negative = inhibition, usual class: inhibitors; Q9Y468; also: % is scaled to controls: 0 for no effect and ±100 for the full control effect; nearly all actives have a fitted effect of over 60% in size
#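 AlphaScreen proximity signal between nickel-chelate acceptor and streptavidin donor beads (final 10 ug/mL) reports binding of 50 nM L3MBTL1 to 75 nM biotin-H3 K9me1 peptide; complex incubated with compounds 30 min at room temperature; cefsulodin titration as control.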
# HP1b binding inh – blocks HP1-beta chromodomain binding to methylated histone tails; P83916; AlphaScreen HP1-beta / biotin-H3K9me3 peptide binding; Potency, µM (doses to about 114 µM), without a hit: top-dose activity change, negative = inhibition, most hits filed as inhibitors; 0.56% of 390,000 active; AID 540317; also: nearly all actives have a fitted effect of over 70% in size
# Target sequence (P83916 whole entry, looked up): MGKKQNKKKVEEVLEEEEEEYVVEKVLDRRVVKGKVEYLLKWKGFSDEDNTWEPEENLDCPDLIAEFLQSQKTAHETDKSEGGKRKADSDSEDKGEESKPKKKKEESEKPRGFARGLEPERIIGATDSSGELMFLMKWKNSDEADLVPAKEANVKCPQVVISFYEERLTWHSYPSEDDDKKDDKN
#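 HP1-beta protein (50 nM final) preincubated 30 min at room temperature with biotinylated H3(1-18)K9me3 peptide (50 nM) in PBS pH 7.4, 0.01% Tween-20, then compound added for 30 min. AlphaScreen streptavidin donor/nickel chelate acceptor beads (10 ug/mL final), 30 min dark, luminescence read.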
# JMJD2A Tudor inh – inhibitors of human JMJD2A Tudor domain; Potency, µM (series often up to 114 µM), inactives show top-dose activity change, negative = inhibition, hits mostly inhibitors; AID 504339; 4.4% of 390,000 active; O75164; AlphaScreen JMJD2A-Tudor / H3K4me3 peptide binding; also: % is scaled to controls: 0 for no effect and ±100 for the full control effect; nearly all actives have a fitted effect of over 50% in size
# G9a inh – blocks human histone lysine methyltransferase G9a | Q96KQ7 | G9a H3K9 monomethylation, AlphaScreen, 2 h | Potency, µM (doses to about 102 µM), inactives show top-dose activity, negative = inhibition, actives largely listed as inhibitors | 8.8% of 350,000 active | AID 504332; also: % is scaled to controls: 0 for no effect and ±100 for the full control effect; nearly all actives have a fitted effect of over 75% in size
# Target sequence (Q96KQ7 913-1193 limits assumed): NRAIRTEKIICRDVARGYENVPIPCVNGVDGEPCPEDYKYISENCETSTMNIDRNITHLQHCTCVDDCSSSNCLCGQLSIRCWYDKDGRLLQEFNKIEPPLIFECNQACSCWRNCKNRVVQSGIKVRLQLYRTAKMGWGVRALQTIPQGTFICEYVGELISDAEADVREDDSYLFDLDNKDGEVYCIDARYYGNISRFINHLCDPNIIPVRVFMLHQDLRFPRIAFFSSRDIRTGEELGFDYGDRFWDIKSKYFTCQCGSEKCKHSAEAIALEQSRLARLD
#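 Chemiluminescent proximity detection of H3K9 monomethylation, read after 10 min bead incubation in the dark. Reaction: 20 nM G9a, 500 nM biotin-H3K9 peptide, 20 uM SAM cofactor, 2 h, room temperature, following 15 min enzyme-compound preincubation.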
# BAZ2B inh – inhibitors of human BAZ2B bromodomain | AID 504333 | AlphaScreen BAZ2B-H3K14Ac peptide displacement | Potency, µM (highest dose often 114 µM), inactives show at the highest dose activity change, negative = inhibition, usual class: inhibitors | 4.4% of 360,000 active; also: % is scaled to controls: 0 for no effect and ±100 for the full control effect; nearly all actives have a fitted effect of over 60% in size
#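 In this displacement format the biotinylated H3(5-23) peptide acetylated at Lys14 serves as ligand at 50 nM, with BAZ2B at 50 nM in PBS pH 7.4 containing 0.01% Tween-20. Donor and acceptor beads are 10 ug/mL final.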
# Sfp inh – inhibitors of Bacillus subtilis Sfp phosphopantetheinyl transferase; Biochemical Sfp PPTase activity, qHTS; 3.5% of 310,000 active; Potency, µM, for the others: largest response in the series, negative = inhibition, hits mostly inhibitors; Q9F4F7;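 also: the enzyme is Sfp with the accession as filed and its product quenches rhodamine fluorescence; 0% = enzyme reaction without inhibitor and -100% = no enzyme wells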
#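 With Hepes-Na pH 7.6 buffer containing 10 mM MgCl2, Sfp (15 nM) modified BHQ-2-YbbR (12.5 uM) using rhodamine-CoA (5 uM). Two reads 30 minutes apart at 525/598 nm yielded each well's rate.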
# * = called active by the depositor; u = inconclusive; x = no result given; ! = not confirmed by another sample; [ ] = another dose, or the depositor's remark. Calls follow the shape of the dose curve; as a rule, active = well fitted curve in the direction sought with a large enough effect; inconclusive = small, poorly fitted or top-dose-only effect, or another doubt; inactive = no such curve, though single readings can be large; an effect the other way counts as inactive or inconclusive. Potency is read from the fitted curve at half-maximal effect.
SMILES,L3MBTL1 block,HP1b binding inh,JMJD2A Tudor inh,G9a inh,BAZ2B inh,Sfp inh
NC(=O)c1ccsc1NC(=O)COc1ccccc1,-8.0%,u,50.1µM*,-33.8%[59 µM],-3.3%,1.1%
O=C(CSc1nnc(Cc2cccs2)n1Cc1ccco1)Nc1ccc(Cl)cc1Cl,-7.8%,14.3%,-18.0%,u,u,28.2µM*
Cn1c(=O)cnc2cnc(Oc3ccccc3)nc21,x,x,x,5.3%[12.7 µM],x,1.2%
COc1cccc(CNC(=O)Cn2nc(C)c([N+](=O)[O-])c2C)c1,1.3%,20.0%,-15.3%,-94.9%,0.5%,16.8%
Oc1ccc(/C=N/N2CCOCC2)c(O)c1O,14.1µM*,-6.5%,22.4µM*,3.98µM*,x,10µM*
Cn1c(COc2ccc(Br)cc2)nnc1SC1CCc2ccccc2C1=O (centres undefined),-10.2%,13.8%,u,u,u,50.1µM*
Nc1ccc2c(c1Cl)C(=O)c1ccc(N)c(Cl)c1C2=O,u,15.5%,56.2µM*,25.1µM*,56.2µM*,-11.2%
O=C(O)c1ccc(N2CCN(Cc3ccc4c(c3)OCO4)CC2)c([N+](=O)[O-])c1,x,u,u,-11.5%[2.33 µM],-1.5%,6.5%
Cc1cn[nH]c1,19.1%,5.2%,u,18.9µM*,5.2%,10.8%
Cc1ccc(-c2nnn(CC(=O)N(CCO)C(C(=O)NC3CCCCC3)c3ccncc3)n2)o1 (centres undefined),-0.7%,u,-12.0%[11.4 µM],44.7µM*,-11.2%,2.4%
CCOc1ccc(C2/C(=C(\O)c3ccc4c(c3)OCCO4)C(=O)C(=O)N2Cc2cccnc2)cc1OCC (centres undefined),x,-8.0%,-24.1%,x,50.1µM*,-13.1%
COc1ccccc1[C@@H]1C(c2ccc(F)cc2)=NN(c2ccc(Br)cc2)[C@H]1C(=O)N1CCOC1=O,x,x,x,51.6%[59 µM],x,14.9%
CCN(CC)c1ccc(NC(=O)CN(C)Cc2cccs2)cc1,x,44.7µM*,39.8µM*,8.91µM*,31.6µM*,-9.9%
CCOC(=O)C(C(=O)Nc1ccccn1)C1CCCCC1 (centres undefined),4.3%,21.4%,89.1µM*,50.1µM*,0.7%,-16.6%
CCCCn1c(=O)[nH]c2nc3cc(N)ccc3nc2c1=O,-5.3%,6.9%,-25.1%,3.55µM*,u,56.2µM*
Cc1nn(CCO)c2ncc(C(=O)c3cc(Cl)ccc3O)cc12,x,3.4%,-13.7%,8.0%,5.0%,12.6%
Cc1cc2c(cc3c(SCc4ccc(Cl)cc4)nnc(C)n32)o1,x,-13.8%,u,4.47µM*,28.2µM*,x
Cn1cc(-c2nc3cnc(N4CCOCC4)nc3n(CCC#N)c2=O)c2ccccc21,x,x,x,2.2%[0.501 µM],x,31.9%
Cc1ccc2nc(N3C(=O)C(O)=C(C(=O)c4cc5ccccc5o4)C3c3cccs3)sc2c1 (centres undefined),-3.4%,-12.1%,u,20.4%[59 µM],-6.5%,39.8µM*
CCOC(=O)C(C(C)=O)c1c(Br)c(O)c(O)c2c(C(=O)c3ccc(C)cc3)coc12 (centres undefined),-23.4%,u,u,u,39.8µM*,12.6µM*
O=C(Nc1cccc(Cl)c1Cl)C1CCCC1,x,55.8%,24.4%,x,x,x
COc1ccc(N2CCN(c3nc(NCCc4ccc(OC)c(OC)c4)nc(OC)n3)CC2)cc1,x,u,25.1µM*,11.2µM*,39.8µM*,3.3%
Cc1cc(OCCCCCn2ccnc2)cc(C)c1Cl,x,4.2%,u,-42.8%[59 µM],u,14.5%
CCCC(=O)N1CCc2cc(OC)c(OC)cc2C1COc1ccc2c(C)cc(=O)oc2c1 (centres undefined),x,48.9%,1.4%,20.0%[59 µM],3.8%,x
CCCCN(C)CC(O)Cn1cc(/C=C/C(=O)c2ccc(OCC)cc2)c2ccccc21 (centres undefined),x,u,50.1µM*,50.1µM*!,u,44.7µM*
CCOc1ccc(OCC)c(NC(=O)c2nnn(CC(=O)Nc3ccc(C)cc3C)c2N)c1,x,1.7%,-4.0%,-1.2%[59 µM],x,x
CN1CCN(c2ccc(NC(=O)CSc3nnnn3-c3ccccc3F)cc2)CC1,x,2.5%,-30.3%,79.4µM*,-21.3%[57.1 µM],0.0%
COc1ccc(-c2n[nH]c3c2C(c2ccccn2)N(C)C3=O)cc1 (centres undefined),x,19.5%,-15.4%,-23.4%[59 µM],-6.0%,x
